Reference: PubChem BioAssay (Tox21)
Inconclusive results are not listed. Activity calls are given as the source filed them. The call rests on the fitted dose curve; in most records, active means well fitted curve in the direction sought with a large enough effect in the repeat runs; inconclusive means weak or mixed curves; inactive means no such curve, though single readings can be large; an effect the other way counts as inactive or inconclusive.

Legend:
[1] = qHTS RealTime-Glo MT Cell Viability Assay in HepG2 cells - 24 hour (AID 1224867); further: nearly all actives have a fitted effect of over 50% in size
In short: (§1)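 Luminescence read-out: viable HepG2 cells reduce a prosubstrate to a NanoLuc substrate, giving a signal proportional to live cell number. Reads taken at 0, 8, 16, 24, 32 and 40 h of compound exposure at 37 C.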

[2] = qHTS RealTime-Glo MT Cell Viability Assay in HEK293 cells - 32 hour (AID 1224868); further: top concentration of the series differs between compounds; nearly all actives have a fitted effect of over 50% in size
In short: (§2)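 Nonlytic real-time viability readout: viable cells convert prosubstrate to NanoLuc substrate, giving luminescence proportional to live cell number. HEK293, 600 cells/well, compound added after 5 h, continuous culture at 37 C.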

[3] = A CellTox Green Cytotoxicity Assay to monitor cytotoxicity in HEK293 cells - 0 hour (AID 1224869); further: nearly all actives have a fitted effect of over 50% in size
In short: (§3)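 Fluorescence from a DNA-binding dye excluded by viable cells was measured repeatedly in the same HEK293 wells (600 cells/well) during continuous compound exposure at 37 C. Each assay gives one read point: 0, 8, 16, 24, 32 or 40 h.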

[4] = qHTS RealTime-Glo MT Cell Viability Assay in HepG2 cells - 40 hour (AID 1224870); further: nearly all actives have a fitted effect of over 50% in size
In short: (§4)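 HepG2 cells (600/well) mixed with RealTime-Glo MT reagent, settled 5 h at 37 C/5% CO2 before compound addition. Nonlytic NanoLuc luminescence from viable-cell prosubstrate reduction read repeatedly during 40 h treatment at 37 C.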

[5] = A CellTox Green Cytotoxicity Assay to monitor cytotoxicity in HEK293 cells - 40 hour (AID 1224871); further: nearly all actives have a fitted effect of over 45% in size
In short: as §3

[6] = qHTS RealTime-Glo MT Cell Viability Assay in HEK293 cells - 16 hour (AID 1224872)
In short: as §2

[7] = qHTS RealTime-Glo MT Cell Viability Assay in HepG2 cells - 8 hour (AID 1224873); further: nearly all actives have a fitted effect of over 55% in size
In short: as §4

[8] = qHTS RealTime-Glo MT Cell Viability Assay in HEK293 cells - 40 hour (AID 1224874); details: RealTime-Glo luminescence; max response: hits give low values; further: nearly all actives have a fitted effect of over 50% in size
In short: (§5)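 Luminescence, which tracks viable cell number through reduction of the prosubstrate to a NanoLuc substrate, was read over continuous 37 C culture. Cells (600/well) were premixed with reagent and rested 5 h before 23 nL of compound in DMSO was pinned.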

[9] = A CellTox Green Cytotoxicity Assay to monitor cytotoxicity in HEK293 cells - 24 hour (AID 1224875); further: series mostly up to about 77 µM; nearly all actives have a fitted effect of over 45% in size
In short: as §3

[10] = A CellTox Green Cytotoxicity Assay to monitor cytotoxicity in HepG2 cells - 16 hour (AID 1224876); further: nearly all actives have a fitted effect of over 45% in size
In short: (§6)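 Real-time cytotoxicity: fluorescence of a cell-impermeant cyanine dye binding DNA of dead HepG2 cells, measured repeatedly (0–40 h) during compound exposure at 37 C. Cells seeded 600/well with reagent, dosed after 5 h.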

[11] = A CellTox Green Cytotoxicity Assay to monitor cytotoxicity in HepG2 cells - 24 hour (AID 1224878); further: nearly all actives have a fitted effect of over 45% in size
In short: as §6

[12] = A CellTox Green Cytotoxicity Assay to monitor cytotoxicity in HepG2 cells - 40 hour (AID 1224879); further: nearly all actives have a fitted effect of over 40% in size
In short: as §6

[13] = qHTS RealTime-Glo MT Cell Viability Assay in HEK293 cells - 0 hour (AID 1224880)
In short: as §5

[14] = A CellTox Green Cytotoxicity Assay to monitor cytotoxicity in HEK293 cells - 32 hour (AID 1224881); further: nearly all actives have a fitted effect of over 40% in size
In short: as §3

[15] = A CellTox Green Cytotoxicity Assay to monitor cytotoxicity in HepG2 cells - 0 hour (AID 1224882); further: nearly all actives have a fitted effect of over 35% in size
In short: as §6

[16] = A CellTox Green Cytotoxicity Assay to monitor cytotoxicity in HepG2 cells - 32 hour (AID 1224883); further: nearly all actives have a fitted effect of over 50% in size
In short: as §6

[17] = A CellTox Green Cytotoxicity Assay to monitor cytotoxicity in HEK293 cells - 8 hour (AID 1224884); further: nearly all actives have a fitted effect of over 35% in size
In short: as §3

[18] = qHTS RealTime-Glo MT Cell Viability Assay in HepG2 cells - 16 hour (AID 1224885); further: nearly all actives have a fitted effect of over 50% in size
In short: as §1

[19] = qHTS RealTime-Glo MT Cell Viability Assay in HEK293 cells - 24 hour (AID 1224886)
In short: as §2

[20] = qHTS RealTime-Glo MT Cell Viability Assay in HepG2 cells - 32 hour (AID 1224877); further: nearly all actives have a fitted effect of over 55% in size
In short: as §1
On the % scale 0 is the no-effect control and ±100 the full control effect.

CC(C)CCCC(C)CC=O (stereo not given)
inactive: outcome [1] | Potency [2] | Potency [3] | outcome [4] | Potency [5] | Potency [6] | outcome [7] | max response [8] 0.176% | Potency [9] | Potency [10] | Potency [11] | Potency [12] | outcome [13] | Potency [14] | Potency [15] | Potency [16] | Potency [17] | outcome [18] | Potency [19]

CCC(C)N (stereo not given)
inactive: outcome [1] | Potency [2] | Potency [3] | outcome [4] | Potency [5] | Potency [6] | outcome [7] | max response [8] -5.31% | Potency [9] | Potency [10] | outcome [20] | Potency [11] | Potency [12] | outcome [13] | Potency [15] | Potency [16] | Potency [17] | outcome [18] | Potency [19]

O=C(O)c1ccccc1C(=O)OCc1ccccc1
inactive: outcome [1] | Potency [2] | Potency [3] | outcome [4] | Potency [5] | Potency [6] | outcome [7] | max response [8] 3.76% | Potency [9] | Potency [10] | outcome [20] | Potency [11] | Potency [12] | outcome [13] | Potency [15] | Potency [16] | Potency [17] | outcome [18] | Potency [19]

CC(C)=CC(C)(C)C
inactive: outcome [1] | Potency [2] | Potency [3] | outcome [4] | Potency [5] | Potency [6] | outcome [7] | max response [8] 6.16% | Potency [9] | Potency [10] | outcome [20] | Potency [11] | Potency [12] | outcome [13] | Potency [15] | Potency [16] | outcome [18] | Potency [19]

O=S(=O)(O)SSS(=O)(=O)O
inactive: outcome [1] | Potency [2] | Potency [3] | outcome [4] | Potency [5] | Potency [6] | outcome [7] | max response [8] 4.41% | Potency [9] | Potency [10] | outcome [20] | Potency [11] | Potency [12] | Potency [14] | Potency [15] | Potency [16] | Potency [17] | outcome [18] | Potency [19]

CCOC(=O)CC(CC(=O)OCC)(OC(C)=O)C(=O)OCC
inactive: outcome [1] | Potency [2] | Potency [3] | outcome [4] | Potency [5] | Potency [6] | outcome [7] | max response [8] -6.27% | Potency [9] | Potency [10] | Potency [11] | Potency [12] | outcome [13] | Potency [14] | Potency [15] | Potency [16] | Potency [17] | outcome [18] | Potency [19]

CCCCCC1CCCC(=O)O1 (stereo not given)
inactive: outcome [1] | Potency [2] | Potency [3] | outcome [4] | Potency [5] | Potency [6] | outcome [7] | max response [8] 7.32% | Potency [9] | Potency [10] | outcome [20] | Potency [11] | Potency [12] | Potency [14] | Potency [15] | Potency [16] | Potency [17] | outcome [18] | Potency [19]

CC(=O)OC(C)(C)Cc1ccccc1
inactive: outcome [1] | Potency [2] | Potency [3] | outcome [4] | Potency [5] | Potency [6] | outcome [7] | max response [8] 6.53% | Potency [9] | Potency [10] | outcome [20] | Potency [11] | Potency [12] | Potency [14] | Potency [15] | Potency [16] | Potency [17] | outcome [18] | Potency [19]

COC(OC)C(C)c1ccccc1 (stereo not given)
inactive: outcome [1] | Potency [2] | Potency [3] | outcome [4] | Potency [5] | Potency [6] | outcome [7] | max response [8] 5.02% | Potency [9] | Potency [10] | outcome [20] | Potency [11] | Potency [12] | Potency [14] | Potency [15] | Potency [16] | outcome [18] | Potency [19]

C[C@@H]1C[C@H]2[C@@H]3C[C@H](F)C4=CC(=O)C=C[C@]4(C)[C@@]3(F)[C@@H](O)C[C@]2(C)[C@@]1(O)C(=O)CO
inactive: outcome [1] | Potency [2] | Potency [3] | outcome [4] | Potency [5] | Potency [6] | outcome [7] | max response [8] -1.4% | Potency [9] | Potency [10] | outcome [20] | Potency [12] | Potency [14] | Potency [17] | outcome [18] | Potency [19]
